Laboratory results from PubChem BioAssay (EPA / NIEHS).
Where “and” joins values, the source holds several entries; their conditions need not be identical. Equal entries are not always repeated. A structure can be active in one record and inactive in another. Calls of active or inactive are those of the source. Rule for the calls: active = hit-call score of the fitted dose curve at least 0.9, where 1 is the maximum; inactive = score below 0.9.

The compounds below were run on 3-Hydroxy-3-Methylglutaryl-CoA Synthase 2 (HMGCS2), HMGCS2 (gene 3158) (assay: LTEA_HepaRG_HMGCS2: Life Technologies and Expression Analysis (LTEA) Assay for 3-Hydroxy-3-Methylglutaryl-CoA Synthase 2 (HMGCS2) using HepaRG (AID 2283504)). Conditions: mRNA level, 48 h; actives raise or lower the signal.
Description: LTEA_HepaRG is a cell based, multiplexed-readout assay that uses HepaRG, a human liver cell line, with measurements taken at 48 hours after chemical dosing on a 96-well plate.LTEA_HepaRG_HMGCS2 is one of 102 assay component(s) measured in the LTEA HepaRG cell culture assay. It is a marker of Steatosis.Data from the assay component LTEA_HepaRG_HMGCS2 was analyzed into 1 endpoint. This assay endpoint, LTEA_HepaRG_HMGCS2, was analyzed with bidirectional fitting relative to DMSO as the negative control and baseline of activity. Using a type of inducible reporter, measures of mRNA induction for gain or loss-of-signal activity can be used to understand regulation of transcription factor activity. To generalize the intended target to other relatable targets, this assay endpoint is annotated to the lyase intended target family, where the subfamily is HMG-CoA synthase.
A total of 1060 chemcials from the ToxCast library were tested in eight-point concentration-response experiments. Cell culture and cytotoxicity assays were conducted at Thermo Fisher Scientific's Custom Services facility (Madison, WI). A single lot of human HepaRG cells (Thermo Fisher Scientific, Frederick, MD) was used for the cell culture experiments. 96-well format collagen type I coated plates of human HepaRG cells were prepared using established methods. Briefly, cryopreserved HepaRG cells were thawed, plated at a density of approximately 100,000 cells/well in HepaRG Thaw, Plate, and General Purpose media (HPRG770, Thermo Fisher Scientific), and incubated for 48 hours. 0.5% DMSO was selected as vehicle control to balance the requisite need of DMSO in HepaRG cultures to maintain differentiation (for example, baseline metabolism, proportions of hepatocytes vs. cholangiocytes), while enabling further hepatic receptor pathway activation (for example, PXR and CAR) in response to chemical exposure. 48 hours after plating, the culture medium was replaced with HepaRG Serum-Free Incudtion Media. Cells were exposed to each test chemical in duplicate and maintained in CO2 incubators for another 48 hours. Chemical plates were thawed to room temperature and 200x concentrations of treatment groups were prepared. 8-point conentration-reponse curves were made with the highest exposure at 100 uM, followed by half-log dilutions, all in 0.5% DMSO. Each test plate contained variouse controls, induction positive controls (1mM phenobarbital), cytotoxicity positive controls ([…] aflatoxin B1), vehicle controls (0.5% DMSO), and total lysis controls (0.5% DMSO). Cell morphology images were taken using an Essen IncuCyte FLR automated microscope, with six 96-well plates imaged in about 24 minutes. Images were captured and exported and JPEG files. Spent culture media was transfered to black-well plates for the LDH assay, and remaining media was sorted at -80 C for later use. Cells were treated with RLT buffer and frozen until shipped for gene expression analysis. Total RNA was isolated from the cell suspension in 75 uL of Buffer RLT (Qiagen, Germantown, MD 20874) by Quintiles/Expression Analysis (Durham, NC) using a custom isolation procedure. Total RNA from each plate well was transferred to a preamplification plate. Fluidigm's 96.96 Dynamic ArrayTM (Fluidigm, Amsterdam, the Netherlands) technology was used for gene expression analyses by quantitative reverse transcription polymerase chain reaction (qRT-PCR, performed by Quintiles/Expression Analysis, Durham, NC)89. Standard TaqManTM Assays (Applied Biosystems/ThermoFisher Scientific, Foster City, CA) were used to assess the expression of 93 genes selected based on their selectivity and sensitivity to important hepatic receptors known to be modulated by environmental chemicals; importance in human hepatocyte functionality; and hepatotoxicity. […]

SMILES | AC50 | outcome
CC(C)N(C(=O)COc1nnc(C(F)(F)F)s1)c1ccc(F)cc1 | 50 µM (active) | –
CCCN(CCOc1c(Cl)cc(Cl)cc1Cl)C(=O)n1ccnc1 | 29.7 µM (active) | –
CCC(C)(C)C(=O)OC1=C(c2ccc(Cl)cc2Cl)C(=O)OC12CCCCC2 | 50 µM (active) | –
CN1CSC(=S)N(C)C1 | – | inactive
COP(=O)(OC)OC=C(Cl)Cl | – | inactive
O=S(=O)(O)C(F)(F)C(F)(F)C(F)(F)C(F)(F)C(F)(F)C(F)(F)C(F)(F)C(F)(F)F | 83.8 µM (active) and 92.2 µM (active) and 81.5 µM (active) | inactive
ClC1C(Cl)C(Cl)C(Cl)C(Cl)C1Cl (stereo not given) | 25.4 µM (active) | inactive
CNC(=O)CSP(=S)(OC)OC | – | inactive
O=C(Nc1ccccc1)Nc1cnns1 | 73.7 µM (active) | –
Oc1cc(Cl)ccc1Oc1ccc(Cl)cc1Cl | 82.8 µM (active) | inactive
CC[C@H](C)[C@H]1O[C@]2(C=C[C@@H]1C)C[C@@H]1C[C@@H](C/C=C(\C)[C@@H](O[C@H]3C[C@H](OC)[C@@H](O[C@H]4C[C@H](OC)[C@@H](O)[C@H](C)O4)[C@H](C)O3)[C@@H](C)/C=C/C=C3\CO[C@@H]4[C@H](O)C(C)=C[C@@H](C(=O)O1)[C@]34O)O2 (tested in a mixture with another compound) | 16.2 µM (active) | –
CC1(c2ccc(Oc3ccccc3)cc2)OC(=O)N(Nc2ccccc2)C1=O (stereo not given) | 12.5 µM (active) | –
CCc1ccc(C(=O)NN(C(=O)c2cc(C)cc(C)c2)C(C)(C)C)cc1 | 50 µM (active) | –
N#CN | – | inactive
O=[N+]([O-])/N=C1\NCCN1Cc1ccc(Cl)nc1 | 33.9 µM (active) | –
CNC(=O)Oc1cccc(N=CN(C)C)c1 | – | inactive
COP(=S)(OC)Oc1ccc(SC)c(C)c1 | – | inactive
CCOCN(C(=O)CCl)c1c(C)cccc1CC | 81.2 µM (active) | –

SMILES | AC50 | outcome
CCCN(CCC)c1c([N+](=O)[O-])cc(C(F)(F)F)cc1[N+](=O)[O-] | – | inactive
O=S1OCC2C(CO1)C1(Cl)C(Cl)=C(Cl)C2(Cl)C1(Cl)Cl (stereo not given) | 77.3 µM (active) | –
O=C1c2ccccc2C(=O)N1SC(Cl)(Cl)Cl | – | inactive
N#Cc1c(Cl)c(Cl)c(Cl)c(C#N)c1Cl | – | inactive
Cc1[nH]c(=O)n(C(C)(C)C)c(=O)c1Cl | – | inactive
CC(C)OC(=O)Nc1cccc(Cl)c1 | – | inactive
CC(C)(C)C(O)/C(=C\c1ccc(Cl)cc1Cl)n1cncn1 (stereo not given) | 30.7 µM (active) | –
CC1(C)C(C=C(Cl)Cl)C1C(=O)OC(C#N)c1ccc(F)c(Oc2ccccc2)c1 (stereo not given) | – | inactive
CCC(C)(NC(=O)c1cc(Cl)c(C)c(Cl)c1)C(=O)CCl (stereo not given) | 80.6 µM (active) | –
CNC(=O)/C=C(\C)OP(=O)(OC)OC | – | inactive
Oc1ccc(Cl)cc1Cc1ccccc1 | 76.8 µM (active) | inactive
O=[N+]([O-])c1c(Cl)c(Cl)c(Cl)c(Cl)c1Cl | – | inactive
CCC(C)Nc1c([N+](=O)[O-])cc(C(C)(C)C)cc1[N+](=O)[O-] (stereo not given) | 50 µM (active) | –
OCCOc1ccccc1 | – | inactive
O=C(O)CCCOc1ccc(Cl)cc1Cl | – | inactive
Clc1ccccc1-c1nnc(-c2ccccc2Cl)nn1 | – | inactive
COc1nn(CSP(=S)(OC)OC)c(=O)s1 | – | inactive
CC(C)(C)C(O)C(Oc1ccc(Cl)cc1)n1cncn1 (stereo not given) | 21 µM (active) and 32.8 µM (active) and 21.6 µM (active) | –
